# The whole screen tested about 310,000 compounds, of which about 14,000 (4.5%) showed an effect of 50% or more. The effect is printed as a negative number. This is one part of a sample in which strong results are shown more often than they occur.
# Target: human ether-à-go-go-related gene (hERG) potassium channel (human, UniProt Q12809)
# Assay: primary screen, population patch clamp on CHO cells stably expressing hERG; higher = less effect of the substance
# 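Further: peak tail current of the secondary pulse compared with the same well before compound.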
# Sequence of human ether-à-go-go-related gene (hERG) potassium channel (Q12809 whole entry, looked up): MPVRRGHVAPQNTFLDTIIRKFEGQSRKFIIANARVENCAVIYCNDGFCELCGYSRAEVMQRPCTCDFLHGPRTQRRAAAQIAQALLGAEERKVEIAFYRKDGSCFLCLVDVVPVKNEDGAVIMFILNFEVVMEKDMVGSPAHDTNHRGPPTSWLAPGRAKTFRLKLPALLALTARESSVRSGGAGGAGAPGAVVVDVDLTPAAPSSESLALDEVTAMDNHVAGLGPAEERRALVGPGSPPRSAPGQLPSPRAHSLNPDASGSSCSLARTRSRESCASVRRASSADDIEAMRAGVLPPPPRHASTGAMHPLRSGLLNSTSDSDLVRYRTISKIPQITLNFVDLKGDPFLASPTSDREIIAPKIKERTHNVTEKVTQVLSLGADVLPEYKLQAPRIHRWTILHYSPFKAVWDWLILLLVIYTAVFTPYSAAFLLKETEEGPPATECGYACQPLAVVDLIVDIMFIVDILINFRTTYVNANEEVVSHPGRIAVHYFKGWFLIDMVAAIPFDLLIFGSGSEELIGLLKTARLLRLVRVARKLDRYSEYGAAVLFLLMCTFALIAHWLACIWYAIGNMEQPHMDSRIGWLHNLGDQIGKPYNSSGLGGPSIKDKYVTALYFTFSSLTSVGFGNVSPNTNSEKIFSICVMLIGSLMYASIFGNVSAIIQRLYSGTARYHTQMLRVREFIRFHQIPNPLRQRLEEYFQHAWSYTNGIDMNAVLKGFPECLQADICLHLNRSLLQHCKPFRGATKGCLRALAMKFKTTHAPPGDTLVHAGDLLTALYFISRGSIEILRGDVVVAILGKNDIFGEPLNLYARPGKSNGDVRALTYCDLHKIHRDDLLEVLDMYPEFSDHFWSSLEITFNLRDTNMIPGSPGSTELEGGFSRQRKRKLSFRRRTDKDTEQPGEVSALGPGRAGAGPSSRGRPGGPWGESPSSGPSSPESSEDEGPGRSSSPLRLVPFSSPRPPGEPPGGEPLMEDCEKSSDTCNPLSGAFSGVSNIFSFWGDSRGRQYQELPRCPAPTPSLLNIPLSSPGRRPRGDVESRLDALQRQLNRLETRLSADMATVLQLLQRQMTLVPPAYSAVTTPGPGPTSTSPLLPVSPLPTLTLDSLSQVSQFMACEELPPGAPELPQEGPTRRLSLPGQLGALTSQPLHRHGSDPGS
row,SMILES,"hERG current change (%, negative = inhibition) at 10uM [%]"
1,CCc1ccc(NC(=O)C(=O)NCC(O)c2ccccc2)cc1 (centres unmarked),8.25
2,CCN1C(=NCC(C)C)N[C@@H](CCc2ccccc2)[C@H](C(=O)NCC(C)C)[C@H]1C,-16.2
3,Cn1cc(S(=O)(=O)N2CCOCC2)cc1C(=O)Nc1cccc(Cl)c1,-10.4
4,CCOc1ccc2nc(N(Cc3ccccc3)C(=O)CCNC(C)=O)sc2c1,-61
5,COc1ccccc1NC(=O)N(CCN(C)C)Cc1cc2cc(C)ccc2[nH]c1=O,-50.2
6,CN(C(=O)c1cccnc1)c1nnc(-c2cccnc2)s1,14.4
7,O=C1NC2(CCCCCC2)Cc2ccccc21,-21.2
8,CC(C)CCNC(=O)c1ccc2c(c1)ncn2C1CCCCC1,-42.8
9,O=C(NCC1CCCO1)c1ccc(CSCc2cccc(F)c2)o1 (centres unmarked),-7.59
10,CCCOc1ccc(C(C)(O)CN2CCOCC2)cc1 (centres unmarked),15.6
11,CC(C)C[C@H](NC(=O)c1nc[nH]c1C(=O)N1CC[NH2+]CC1)C(=O)OCc1ccccc1.[Cl-],20.5
12,CC(Sc1ccccc1)C(=O)Nc1ccc(N2CCOCC2)cc1 (centres unmarked),-7.09
13,C=CCn1c(SCC(=O)Nc2ccc(C(=O)OC(C)C)cc2)nnc1-c1cccs1,5.07
14,COCc1ccc(C(=O)N(C)C2CCCN(Cc3ccccc3F)C2)o1 (centres unmarked),0.722
15,O=C(CCCC(=O)N(CC(=O)NC1CCCCC1)Cc1ccccc1)Nc1ccccn1,-6.57
16,Cc1noc(C)c1C(=O)Nc1nc(-c2cccs2)cs1,-56.9
17,COc1ccc(-c2cc(C(=O)Nc3cccnc3Cl)no2)cc1OC,16.6
18,COC/C=C/C1=CC2=CC(=O)C(C)(OC(=O)c3cnc4ccccc4n3)C(=O)C2=CN1c1ccc(OC)cc1 (centres unmarked),-4.95
19,O=C(NCCc1ccc(Cl)cc1)C1CCN(S(=O)(=O)c2cccs2)CC1,-71.2
20,CC(C)NC(=O)Cn1nnc(-c2ccc(Cl)cc2)n1,4.9
21,COc1ccc2c(c1OC)C(=O)OC2Nc1nc(-c2ccc(-c3ccccc3)cc2)cs1 (centres unmarked),17
22,Cn1c(COc2ccc(C(=O)O)cc2)nc2ccccc21,14.7
23,COCCOC1CCN(Cc2cn(Cc3ccccc3)nc2-c2cc3ccccc3o2)CC1,-67
24,O/C(=C\c1ccc2ccccc2n1)c1ccc(O)cc1O,4.33

row,SMILES,"hERG current change (%, negative = inhibition) at 10uM [%]"
1,Cc1ccc2c(c1)nc(NCCCO)n2C,-3.54
2,CC(CCN1C(Nc2ccccc2)=NC[C@@H]1C)c1ccccc1 (some centres unmarked),-52.4
3,O=C(COc1ccc(C(=O)c2ccc(F)cc2)cc1)NCc1ccc(F)cc1,4.49
4,COc1ccc(CCNC(=O)c2cc(=O)n(C)c(=O)n2C)cc1OC,-0.242
5,COc1ccc2c(c1OC)C(=O)OC2c1c(O)n(C2CCCCC2)c(=O)[nH]c1=O (centres unmarked),-68.8
6,Cc1cc(C)n2c(Br)c(CN3CC4CC(C3)c3cccc(=O)n3C4)nc2n1 (centres unmarked),0.651
7,COCC1CCCCN1Cc1cn(-c2ccccc2)nc1-c1ccc2c(c1)OCO2 (centres unmarked),-37.1
8,Cc1cc(C)n(C(=O)C2CCCN2S(=O)(=O)c2ccc(Cl)cc2)n1 (centres unmarked),-7.48
9,O=C(COc1ccc(Cl)cc1)N1CCN(Cc2ccc([N+](=O)[O-])cc2)CC1.O=C(O)C(=O)O,-74.2
10,COc1ccc(CCN(C)C(=O)C2CC(=O)N(Cc3ccc(C)cc3)C2)cc1OC (centres unmarked),0.405
11,CC(Sc1nnc(C2CC2)n1C1CC1)C(=O)Nc1ccccc1C#N (centres unmarked),-10
12,COc1ccc(CSCCc2n[nH]c(=S)n2-c2ccccc2)cc1C,0.99
13,O=C(OCC(=O)N1CCCCC1)c1ccc2c(c1)C(=O)N(Cc1ccco1)C2=O,-28
14,Cc1cc(-c2nn3c(C)nnc3s2)ccc1NC(=O)C(C)(C)C,10.7
15,O=C(Nc1ccc(S(=O)(=O)Nc2ncccn2)cc1)C12CC3CC(CC(C3)C1)C2,13.4
16,CS(=O)(=O)Nc1ccc(C2=NN(S(C)(=O)=O)C(c3ccccc3)C2)cc1 (centres unmarked),-73.6
17,COC(=O)[C@@]1(Cc2ccc(F)cc2)[C@H]2c3cc(C(=O)N4CCCC4)n(Cc4ccc(C(F)(F)F)nc4)c3C[C@H]2CN1C(=O)c1ccccc1,-8.27
18,CS(=O)(=O)Nc1ccc(C2=NN(C(=O)c3ccco3)C(c3ccccc3F)C2)cc1 (centres unmarked),-78.2
19,O=C(C1CCCN(S(=O)(=O)c2cccs2)C1)N1CCN(C2CCCCC2)CC1 (centres unmarked),-24.6
20,COc1cccc(C(=O)C2CCCN(CC3=Cc4cc(OC)ccc4OC3)C2)c1 (centres unmarked),-56.6
21,O=C(NCc1ccc(Cl)cc1)N1CCN(Cc2ccccc2)CC1,-29.9
22,CC(C)c1ccc(N2CC(C(=O)Nc3nccs3)CC2=O)cc1 (centres unmarked),1.98
23,O=C(CN1CCOc2ccccc21)NCc1ccco1,2.93

# Reference: publication PMC4336329 (PLoS ONE, 2015)
